Experimental data published in the supplement of paper PMC3334620.
In all, about 33,000 sequences were measured (“E-score (-0.5 to 0.5)”: median about -0.04, highest 2% from about 0.36 on). Many of the other results were omitted from the sample, so the highest values are more common in it than they were.

target: T1, Hmlalpha2 (UniProt P0CY09); assay: PBM E-score (8-mer binding enrichment) (E-score (-0.5 to 0.5)); higher = stronger / more preferred TF binding; details: protein concentration: 200 nM; construct: GST-full length
T1 sequence: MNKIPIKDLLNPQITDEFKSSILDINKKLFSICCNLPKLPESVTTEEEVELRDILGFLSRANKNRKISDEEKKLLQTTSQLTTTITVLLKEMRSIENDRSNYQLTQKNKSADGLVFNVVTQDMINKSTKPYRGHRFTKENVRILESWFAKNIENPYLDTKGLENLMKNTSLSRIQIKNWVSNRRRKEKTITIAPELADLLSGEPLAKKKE
Outline: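 Universal all-10-mer Agilent arrays, fresh or stripped once, were converted to double-stranded form by primer extension. GST-tagged yeast transcription factors from PURExpress in vitro transcription/translation, full-length or DNA-binding domain only, were applied at about 100-200 nM and detected with fluorescent anti-GST. After masliner normalisation, the Universal PBM Analysis Suite scored each ungapped eight-base word together with its reverse complement by E-score.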

Row | Sequence | PBM E-score
1 | GTTACAGA | 0.0217
2 | AGACACGC | 0.147
3 | AATATTAG | 0.0923
4 | GGATGACC | -0.218
5 | CAGTAAAA | 0.134
6 | AAATTTAC | 0.375
7 | AGCATGTC | 0.267
8 | AGTGTTCG | 0.089
9 | GGTAAGCA | -0.0728
10 | CACATGCA | 0.234
11 | TCAACAGA | 0.149
12 | GCGGTGCA | -0.281
13 | GTAACATA | 0.355
14 | ATCAACCC | 0.144
15 | AGTACAAT | 0.25
16 | ATGTTATA | 0.418
17 | ACTGCAGG | -0.11
18 | CTCTGTTA | 0.23
19 | ACCGTGTG | 0.113
20 | AGCCCTCC | -0.312
21 | CCATGATA | -0.142
22 | TGTTGAAA | 0.37
23 | GTTACGCA | 0.277
24 | CTATTGCA | 0.117
25 | AGACTAAA | -0.0357

Row | Sequence | PBM E-score
26 | ATCAAGTA | 0.217
27 | AGTACATC | 0.233
28 | CGTCCACA | -0.0612
29 | CAATATTA | 0.213
30 | CCACGACG | -0.097
31 | GCATGTAC | 0.408
32 | ATGTTGAG | 0.33
33 | CTGCGTTA | 0.226
34 | CATGAGGC | -0.166
35 | ATGACTCG | -0.0578
36 | ATTAACAC | 0.455
37 | ACAGTAAG | 0.064
38 | ATAAAAAG | 0.19
39 | CATACGCG | 0.177
40 | GATACATC | 0.169
41 | CTATTACA | 0.442
42 | AGGTACAT | 0.288
43 | ATAAACAT | 0.383
44 | ATCATGTG | 0.209
45 | AAGGAGCT | -0.163
46 | ATGTTTAG | 0.33
47 | CTTGTATA | 0.289
48 | AGCTTAAA | -0.0456
49 | AGTTTTAA | 0.169
50 | AAACACAG | 0.318

Row | Sequence | PBM E-score
51 | GCACGTAA | 0.348
52 | AAACCTCT | -0.08
53 | ACGGACAT | -0.0204
54 | CGGCCTAG | -0.322
55 | AGAGCGGG | -0.166
56 | CGAATCGC | -0.169
57 | TCATTCCA | -0.147
58 | AAACACAT | 0.314
59 | CCATTACG | 0.13
60 | GTTTTAAA | 0.22
61 | ATACTATC | 0.0717
62 | TAACATCA | 0.338
63 | GTTACTGA | 0.171
64 | AAGCGTAT | 0.0488
65 | AGGTGTTG | -0.053
66 | ATGTCAAC | 0.374
67 | AAATACAC | 0.431
68 | GCAGTGTA | 0.292
69 | CGTGTAAG | 0.467
70 | CTCGTGTA | 0.434
71 | CTTGATCC | -0.142
72 | CTTGCCTA | -0.112
73 | AAAGCGAA | -0.132
74 | ATTAACAG | 0.261
75 | AAAACGTT | 0.0264

Row | Sequence | PBM E-score
76 | GCGTGGTA | 0.0607
77 | GACACGAA | 0.2
78 | CATTACGA | 0.214
79 | CATACCTC | 0.0518
80 | GACACGAC | 0.394
81 | GTGGGCGA | -0.04
82 | AAGATGTA | 0.268
83 | ATAAACAG | 0.0861
84 | TAAGCGAA | 0.122
85 | ACAATTAC | 0.376
86 | CATACATA | 0.329
87 | AGTGTTGC | 0.169
88 | GTTGTTGA | 0.259
89 | CCGTAAAA | 0.12
90 | GACACGGA | 0.224
91 | CGTAATAG | 0.246
92 | TTACGTAA | 0.426
93 | CCCATGTC | 0.161
94 | AGTATGTC | 0.201
95 | CGTTAAAA | 0.272
96 | TAGTAAAA | 0.306
97 | TTAAACAA | 0.274
98 | CGGTCAGA | -0.199
99 | ATGAGTCG | -0.0768
100 | GACCTTGC | -0.356

Row | Sequence | PBM E-score
101 | CATGTACG | 0.372
102 | GCATGTCA | 0.36
103 | CATGTTGA | 0.477
104 | CAAACCCG | -0.0693
105 | CAACTACA | 0.316
106 | CGTAATAA | 0.378
107 | GAGTATAA | 0.169
108 | CCAGTAGC | -0.157
109 | TATCCTCA | -0.113
110 | GATTACTA | 0.213
111 | ACAACACA | 0.405
112 | GGCGTGTA | 0.464
113 | TGTTAACA | 0.426
114 | ATGTAGGC | 0.169
115 | TACACACA | 0.43
116 | TGTAAACA | 0.461
117 | GGGTAACA | 0.17
118 | AGCAGGCG | 0.046
119 | ACGGCCCC | -0.437
120 | ATACACGA | 0.432
121 | GTGTTGGA | 0.224
122 | GGTGGACA | -0.0373
123 | GGTTGAAA | -0.0197
124 | TGAAAGAA | 0.129
125 | ATGTACTG | 0.351

Row | Sequence | PBM E-score
126 | AGCCATCG | -0.171
127 | GTACACAA | 0.373
128 | GGGTACAA | 0.0999
129 | ATCAACAT | 0.44
130 | GGTCGACC | -0.0813
131 | CTGCGTAA | 0.417
132 | CGCATTAG | -0.105
133 | GTATCCTA | 0.0388
134 | AATTTACT | 0.296
135 | GGTACACA | 0.246
136 | AGATGGAT | -0.265
137 | AAAGGGAC | -0.2
138 | CCGTGTCC | 0.0408
139 | GTTGAGCA | 0.111
140 | GATGTAGC | -0.0783
141 | CGCGCACA | 0.133
142 | ATGCCCTG | -0.0289
143 | AATGTGTC | 0.0899
144 | AAGATCCG | -0.207
145 | GGTTAACA | 0.412
146 | CGTTGTAA | 0.368
147 | GAAGCGGC | -0.131
148 | CCGTTAAA | 0.125
149 | CTGCCTGC | -0.252
150 | GTGGGACA | -0.0285

Row | Sequence | PBM E-score
151 | GTGTTGAA | 0.398
152 | ATTTTACG | 0.31
153 | TCACAACA | 0.324
154 | GAGCGCCA | -0.25
155 | GAATGGTA | 0.232
156 | CACACAGC | 0.201
157 | CACACACA | 0.228
158 | CGTGTGCA | 0.0955
159 | ATACACAG | 0.408
160 | CCATGTTC | 0.275
161 | AGCAATCG | 0.108
162 | GCCTGTCA | -0.0584
163 | TACGGCCA | -0.262
164 | GATACGCA | 0.144
165 | AATGTTAA | 0.364
166 | ATGGGTTG | 0.0606
167 | ATGTAGTC | 0.37
168 | ATGTACAA | 0.433
169 | CCGCATAC | 0.0261
170 | TATACACA | 0.437
171 | CACATGTC | 0.22
172 | ATCGTGTG | 0.313
173 | ATATTACG | 0.352
174 | GTACATAA | 0.377
